From PMC8384837, “Expanding the binding specificity for RNA recognition by a PUF domain” come the findings set out here.

Common to all, as to assay: yeast three-hybrid, YBZ-1, SC-Leu-His + 0.5 mM 3-AT, 4 days
Common to all, as to conditions: tags: N-Gal4 AD-HA kept; label: inside an RPR1-promoter hybrid RNA with tandem MS2 sites; ssRNA

One test deals with PUM1 PUF domain R4-GSQ (Homo sapiens, UniProt Q14671 828-1176, N971G;H972S). The method, boiled down: (§1)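 Matching RNA elements and Pumilio-1 PUF domain libraries, randomized at the three base-contacting residues of every repeat, were co-expressed from a centromeric plasmid in strain YBZ-1 (LexA–MS2 coat fusion, HIS3 reporter). The repeat regions were PCR-amplified and Illumina-sequenced from cells grown four days on SC-Leu (input) or SC-Leu-His + 0.5 mM 3-AT (selection). The interaction score is the log change in variant frequency from input to selection. It is computed in log2, with a pseudocount of 1 for absent variants.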

The next test deals with PUM1 PUF domain R8-RWP (Homo sapiens, UniProt Q14671 828-1176, N1122R;Y1123W;Q1126P). The method, boiled down: as §1
The target of the next test is PUM1 PUF domain R3-ART (Homo sapiens, UniProt Q14671 828-1176, C935A;Q939T). The method, boiled down:
as §1

The target of another test is PUM1 PUF domain R5-EFW (Homo sapiens, UniProt Q14671 828-1176, C1007E;R1008F;Q1011W). The method in brief:
as §1

A further test has as its target PUM1 PUF domain R8-PYL (Homo sapiens, UniProt Q14671 828-1176, N1122P;Q1126L). The method, boiled down: as §1
For another test, the target named is PUM1 PUF domain R8-RYN (Homo sapiens, UniProt Q14671 828-1176, N1122R;Q1126N). The method, boiled down: as §1
A further test has as its target PUM1 PUF domain R8-LFG (Homo sapiens, UniProt Q14671 828-1176, N1122L;Y1123F;Q1126G). The method, boiled down:
as §1

The target in the next test is PUM1 PUF domain R5-VYF (Homo sapiens, UniProt Q14671 828-1176, C1007V;R1008Y;Q1011F). The method, boiled down: as §1
A further test has as its target PUM1 PUF domain R4-GPN (Homo sapiens, UniProt Q14671 828-1176, N971G;H972P;Q975N). The method, boiled down: as §1
A further test addresses PUM1 PUF domain R4-WFG (Homo sapiens, UniProt Q14671 828-1176, N971W;H972F;Q975G). The method in brief: as §1
For the next test, the target named is PUM1 PUF domain R1-RGC (Homo sapiens, UniProt Q14671 828-1176, S863R;R864G;Q867C). The method, boiled down: as §1
For a further test, the target named is PUM1 PUF domain R7-RGW (Homo sapiens, UniProt Q14671 828-1176, S1079R;N1080G;E1083W). The method, boiled down: as §1
Another test deals with PUM1 PUF domain R4-VFP (Homo sapiens, UniProt Q14671 828-1176, N971V;H972F;Q975P). The method in brief: as §1
The target of the next test is PUM1 PUF domain R5-NIL (Homo sapiens, UniProt Q14671 828-1176, C1007N;R1008I;Q1011L). The method in brief: as §1
The target of another test is PUM1 PUF domain R2-RRC (Homo sapiens, UniProt Q14671 828-1176, N899R;Y900R;Q903C). The method, boiled down: as §1
The target of another test is PUM1 PUF domain R5-RAV (Homo sapiens, UniProt Q14671 828-1176, C1007R;R1008A;Q1011V). The method, boiled down:
as §1

Another test deals with PUM1 PUF domain R5-KQC (Homo sapiens, UniProt Q14671 828-1176, C1007K;R1008Q;Q1011C). The method in brief:
as §1

For another test, the target named is PUM1 PUF domain R3-RAG (Homo sapiens, UniProt Q14671 828-1176, C935R;R936A;Q939G). The method in brief: as §1
In the next test the target is PUM1 PUF domain R3-QRS (Homo sapiens, UniProt Q14671 828-1176, C935Q;Q939S). The method, boiled down: as §1
Another test deals with PUM1 PUF domain R3-IFS (Homo sapiens, UniProt Q14671 828-1176, C935I;R936F;Q939S). The method in brief: as §1

PUM1 PUF domain R1-RGC, sequence (Q14671 828-1176 S863R/R864G/Q867C): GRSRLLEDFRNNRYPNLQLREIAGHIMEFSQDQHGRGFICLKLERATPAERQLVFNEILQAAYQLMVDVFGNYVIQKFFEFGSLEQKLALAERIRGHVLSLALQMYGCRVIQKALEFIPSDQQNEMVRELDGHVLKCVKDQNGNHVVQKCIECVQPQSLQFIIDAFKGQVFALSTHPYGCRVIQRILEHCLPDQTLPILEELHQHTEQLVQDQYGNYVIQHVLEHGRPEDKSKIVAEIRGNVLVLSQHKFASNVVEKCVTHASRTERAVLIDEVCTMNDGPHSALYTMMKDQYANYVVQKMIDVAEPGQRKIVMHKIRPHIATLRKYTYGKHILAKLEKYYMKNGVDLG
PUM1 PUF domain R8-LFG, sequence (Q14671 828-1176 N1122L/Y1123F/Q1126G): as the sequence (Q14671 828-1176 S863R/R864G/Q867C) above, with R36S, G37R, C40Q, N295L, Y296F, Q299G counted along it
PUM1 PUF domain R3-QRS, sequence (Q14671 828-1176 C935Q/Q939S): as the sequence (Q14671 828-1176 S863R/R864G/Q867C) above, with R36S, G37R, C40Q, C108Q, Q112S counted along it
PUM1 PUF domain R4-WFG, sequence (Q14671 828-1176 N971W/H972F/Q975G): as the sequence (Q14671 828-1176 S863R/R864G/Q867C) above, with R36S, G37R, C40Q, N144W, H145F, Q148G counted along it
PUM1 PUF domain R4-GPN, sequence (Q14671 828-1176 N971G/H972P/Q975N): as the sequence (Q14671 828-1176 S863R/R864G/Q867C) above, with R36S, G37R, C40Q, N144G, H145P, Q148N counted along it
PUM1 PUF domain R5-KQC, sequence (Q14671 828-1176 C1007K/R1008Q/Q1011C): as the sequence (Q14671 828-1176 S863R/R864G/Q867C) above, with R36S, G37R, C40Q, C180K, R181Q, Q184C counted along it
PUM1 PUF domain R4-VFP, sequence (Q14671 828-1176 N971V/H972F/Q975P): as the sequence (Q14671 828-1176 S863R/R864G/Q867C) above, with R36S, G37R, C40Q, N144V, H145F, Q148P counted along it
PUM1 PUF domain R2-RRC, sequence (Q14671 828-1176 N899R/Y900R/Q903C): as the sequence (Q14671 828-1176 S863R/R864G/Q867C) above, with R36S, G37R, C40Q, N72R, Y73R, Q76C counted along it
PUM1 PUF domain R5-VYF, sequence (Q14671 828-1176 C1007V/R1008Y/Q1011F): as the sequence (Q14671 828-1176 S863R/R864G/Q867C) above, with R36S, G37R, C40Q, C180V, R181Y, Q184F counted along it
PUM1 PUF domain R3-RAG, sequence (Q14671 828-1176 C935R/R936A/Q939G): as the sequence (Q14671 828-1176 S863R/R864G/Q867C) above, with R36S, G37R, C40Q, C108R, R109A, Q112G counted along it

For “GGCUAGAACUAGUGGAUCCCCCGGCGCCCGGCGGCUCGAGCCCGGGUAAGUGUACAUAGUCUGCAUGCCGCCGGGCGCCAUGCCUGCAGGUCGACUCUAGAAAACAUG”, the binding signal in the test with PUM1 PUF domain R4-GSQ was 3.24 log2 enrichment (interaction score).

In the case of “GGCUAGAACUAGUGGAUCCCCCGGCGCCCGGCGGCUCGAGCCCGGGUAAGUGUAAAUAGUCUGCAUGCCGCCGGGCGCCAUGCCUGCAGGUCGACUCUAGAAAACAUG”, the binding signal with PUM1 PUF domain R8-RWP is 3.02 log2 enrichment (interaction score); in the test with PUM1 PUF domain R3-ART, 3.43 log2 enrichment (interaction score); with PUM1 PUF domain R5-EFW it was 4.47 log2 enrichment (interaction score); in the test with PUM1 PUF domain R8-PYL it was 2.9 log2 enrichment (interaction score); with PUM1 PUF domain R8-RYN it was 5.13 log2 enrichment (interaction score); in the test with PUM1 PUF domain R8-LFG, 1.28 log2 enrichment (interaction score). Moreover, the binding signal with PUM1 PUF domain R5-VYF was 2.44 log2 enrichment (interaction score); with PUM1 PUF domain R4-GPN, 3.62 log2 enrichment (interaction score); with PUM1 PUF domain R4-WFG, 1.81 log2 enrichment (interaction score).

Consider “GGCUAGAACUAGUGGAUCCCCCGGCGCCCGGCGGCUCGAGCCCGGGUAAGUGUAAAUUGUCUGCAUGCCGCCGGGCGCCAUGCCUGCAGGUCGACUCUAGAAAACAUG”, for which the binding signal with PUM1 PUF domain R1-RGC is 2.07 log2 enrichment (interaction score).

As to “GGCUAGAACUAGUGGAUCCCCCGGCGCCCGGCGGCUCGAGCCCGGGUAAGUUUAAAUAGUCUGCAUGCCGCCGGGCGCCAUGCCUGCAGGUCGACUCUAGAAAACAUG”, the binding signal with PUM1 PUF domain R7-RGW was 3.68 log2 enrichment (interaction score).

Consider “GGCUAGAACUAGUGGAUCCCCCGGCGCCCGGCGGCUCGAGCCCGGGUAAGUGUAUAUAGUCUGCAUGCCGCCGGGCGCCAUGCCUGCAGGUCGACUCUAGAAAACAUG”, for which the binding signal in the test with PUM1 PUF domain R4-GSQ is 0.64 log2 enrichment (interaction score); with PUM1 PUF domain R4-VFP, 3.78 log2 enrichment (interaction score); with PUM1 PUF domain R4-WFG, 2.4 log2 enrichment (interaction score).

Consider “GGCUAGAACUAGUGGAUCCCCCGGCGCCCGGCGGCUCGAGCCCGGGUAAGUGUUAAUAGUCUGCAUGCCGCCGGGCGCCAUGCCUGCAGGUCGACUCUAGAAAACAUG”, for which the binding signal with PUM1 PUF domain R5-NIL is 3.18 log2 enrichment (interaction score).

In the case of “GGCUAGAACUAGUGGAUCCCCCGGCGCCCGGCGGCUCGAGCCCGGGUAAGUGUAAAUGGUCUGCAUGCCGCCGGGCGCCAUGCCUGCAGGUCGACUCUAGAAAACAUG”, the binding signal with PUM1 PUF domain R1-RGC is 1.27 log2 enrichment (interaction score).

In the case of “GGCUAGAACUAGUGGAUCCCCCGGCGCCCGGCGGCUCGAGCCCGGGUAAGUGUAAAGAGUCUGCAUGCCGCCGGGCGCCAUGCCUGCAGGUCGACUCUAGAAAACAUG”, the binding signal with PUM1 PUF domain R2-RRC is 2.42 log2 enrichment (interaction score).

As for “GGCUAGAACUAGUGGAUCCCCCGGCGCCCGGCGGCUCGAGCCCGGGUAAGUGUGAAUAGUCUGCAUGCCGCCGGGCGCCAUGCCUGCAGGUCGACUCUAGAAAACAUG”, in the test with PUM1 PUF domain R5-EFW, the binding signal is 4.12 log2 enrichment (interaction score).

For the sequence “GGCUAGAACUAGUGGAUCCCCCGGCGCCCGGCGGCUCGAGCCCGGGUAAGUGUCAAUAGUCUGCAUGCCGCCGGGCGCCAUGCCUGCAGGUCGACUCUAGAAAACAUG”, the binding signal was 2.94 log2 enrichment (interaction score) in the test with PUM1 PUF domain R5-RAV and 3.25 log2 enrichment (interaction score) with PUM1 PUF domain R5-KQC.

For “GGCUAGAACUAGUGGAUCCCCCGGCGCCCGGCGGCUCGAGCCCGGGUAAGUGUAAUUAGUCUGCAUGCCGCCGGGCGCCAUGCCUGCAGGUCGACUCUAGAAAACAUG”, the binding signal with PUM1 PUF domain R3-ART is 0.34 log2 enrichment (interaction score); with PUM1 PUF domain R3-RAG it was 3.75 log2 enrichment (interaction score); with PUM1 PUF domain R3-QRS, 2.68 log2 enrichment (interaction score).

“GGCUAGAACUAGUGGAUCCCCCGGCGCCCGGCGGCUCGAGCCCGGGUAAGCGUAAAUAGUCUGCAUGCCGCCGGGCGCCAUGCCUGCAGGUCGACUCUAGAAAACAUG”: the binding signal in the test with PUM1 PUF domain R8-RWP was 5 log2 enrichment (interaction score); in the test with PUM1 PUF domain R8-PYL it was 3.48 log2 enrichment (interaction score); in the test with PUM1 PUF domain R8-RYN it was 6.46 log2 enrichment (interaction score); with PUM1 PUF domain R8-LFG, 2.38 log2 enrichment (interaction score).

For “GGCUAGAACUAGUGGAUCCCCCGGCGCCCGGCGGCUCGAGCCCGGGUAAGUGUAAAUCGUCUGCAUGCCGCCGGGCGCCAUGCCUGCAGGUCGACUCUAGAAAACAUG”, in the test with PUM1 PUF domain R1-RGC, the binding signal is 3.36 log2 enrichment (interaction score).

As for “GGCUAGAACUAGUGGAUCCCCCGGCGCCCGGCGGCUCGAGCCCGGGUAAGUGUAAGUAGUCUGCAUGCCGCCGGGCGCCAUGCCUGCAGGUCGACUCUAGAAAACAUG”, the binding signal in the test with PUM1 PUF domain R3-IFS is 5.56 log2 enrichment (interaction score); in the test with PUM1 PUF domain R3-QRS, 2.75 log2 enrichment (interaction score).
